This is an account of results in PubChem BioAssay (EPA / NIEHS).

The source made the active and inactive calls. The calls were made as follows: active = hit-call score of the fitted dose curve at least 0.9, where 1 is the maximum; inactive = score below 0.9.

Read-out in this assay: ABC Transporter (ABCC2), ABCC2 (gene 1244)
Nature of the assay: LTEA_HepaRG_ABCC2: Life Technologies and Expression Analysis (LTEA) Assay for ABC Transporter (ABCC2) using HepaRG (AID 2283464). To be noted: mRNA level, 48 h; actives raise or lower the signal. The protocol:
LTEA_HepaRG is a cell based, multiplexed-readout assay that uses HepaRG, a human liver cell line, with measurements taken at 48 hours after chemical dosing on a 96-well plate.LTEA_HepaRG_ABCC2 is one of 102 assay component(s) measured in the LTEA HepaRG cell culture assay. It is a marker of Steatosis/NR mediated transport.Data from the assay component LTEA_HepaRG_ABCC2 was analyzed into 1 endpoint. This assay endpoint, LTEA_HepaRG_ABCC2, was analyzed with bidirectional fitting relative to DMSO as the negative control and baseline of activity. Using a type of inducible reporter, measures of mRNA induction for gain or loss-of-signal activity can be used to understand regulation of transcription factor activity. To generalize the intended target to other relatable targets, this assay endpoint is annotated to the transporter intended target family, where the subfamily is ABC transporter.
A total of 1060 chemcials from the ToxCast library were tested in eight-point concentration-response experiments. Cell culture and cytotoxicity assays were conducted at Thermo Fisher Scientific's Custom Services facility (Madison, WI). A single lot of human HepaRG cells (Thermo Fisher Scientific, Frederick, MD) was used for the cell culture experiments. 96-well format collagen type I coated plates of human HepaRG cells were prepared using established methods. Briefly, cryopreserved HepaRG cells were thawed, plated at a density of approximately 100,000 cells/well in HepaRG Thaw, Plate, and General Purpose media (HPRG770, Thermo Fisher Scientific), and incubated for 48 hours. 0.5% DMSO was selected as vehicle control to balance the requisite need of DMSO in HepaRG cultures to maintain differentiation (for example, baseline metabolism, proportions of hepatocytes vs. cholangiocytes), while enabling further hepatic receptor pathway activation (for example, PXR and CAR) in response to chemical exposure. 48 hours after plating, the culture medium was replaced with HepaRG Serum-Free Incudtion Media. Cells were exposed to each test chemical in duplicate and maintained in CO2 incubators for another 48 hours. Chemical plates were thawed to room temperature and 200x concentrations of treatment groups were prepared. 8-point conentration-reponse curves were made with the highest exposure at 100 uM, followed by half-log dilutions, all in 0.5% DMSO. Each test plate contained variouse controls, induction positive controls (1mM phenobarbital), cytotoxicity positive controls ([…] aflatoxin B1), vehicle controls (0.5% DMSO), and total lysis controls (0.5% DMSO). Cell morphology images were taken using an Essen IncuCyte FLR automated microscope, with six 96-well plates imaged in about 24 minutes. Images were captured and exported and JPEG files. Spent culture media was transfered to black-well plates for the LDH assay, and remaining media was sorted at -80 C for later use. Cells were treated with RLT buffer and frozen until shipped for gene expression analysis. Total RNA was isolated from the cell suspension in 75 uL of Buffer RLT (Qiagen, Germantown, MD 20874) by Quintiles/Expression Analysis (Durham, NC) using a custom isolation procedure. Total RNA from each plate well was transferred to a preamplification plate. Fluidigm's 96.96 Dynamic ArrayTM (Fluidigm, Amsterdam, the Netherlands) technology was used for gene expression analyses by quantitative reverse transcription polymerase chain reaction (qRT-PCR, performed by Quintiles/Expression Analysis, Durham, NC)89. Standard TaqManTM Assays (Applied Biosystems/ThermoFisher Scientific, Foster City, CA) were used to assess the expression of 93 genes selected based on their selectivity and sensitivity to important hepatic receptors known to be modulated by environmental chemicals; importance in human hepatocyte functionality; and hepatotoxicity. […]
For `O=S1(=O)CCCO1`, the compound was classed as inactive. The same measure, in the same setting: under `CCCCOC(=O)c1ccccc1` stands “inactive”; under `CC(C)c1nnc2ccc(-c3ocnc3-c3cc(F)ccc3F)cn12`, “inactive”. For the compound `NC(=O)N1c2ccccc2C=Cc2ccccc21`, the half-maximal activity concentration (AC50) (as a rule, the concentration at which the activity in the assay is half-maximal) was 37.8 µM (active). On to `CCCCC(CC)C(=O)OCCOCCOCCOC(=O)C(CC)CCCC` (stereo not given), for which the outcome was inactive. Still for that read-out and setting: under `c1ccc2cc3ccccc3cc2c1` stands “inactive”; under `O=C(NO)C1(NS(=O)(=O)c2ccc(Oc3ccc(F)cc3)cc2)CCOCC1`, “inactive”. As to `C=CCc1cc(S(=O)(=O)c2ccc(O)c(CC=C)c2)ccc1O`, the AC50 is 50 µM (active).

Turning to `CCCCCCCC1CCC(=O)O1` (stereo not given), the compound was classed as inactive. On the same count and under the same terms, for `NC(N)=O` the value was “inactive”; for `CCOc1ccc2[nH]cc(C(=O)NCc3ccccc3)c(=O)c2n1`, “inactive”. On the same count and under the same terms, under `CCN(CC)C(=S)SSC(=S)N(CC)CC` stands “inactive”. Take `NC(=O)NN=Cc1ccc([N+](=O)[O-])o1`: the AC50 was 50 µM (active). For `CCCCCCCCN(C)C`, the call was inactive. The same measure, in the same setting: under `CCCCCCCCCC` stands “inactive”; under `NC(=O)N(O)[C@@H]1COc2cc(OCc3ccccc3)ccc21`, “inactive”. Same read-out and setting: under `OCC(CO)(CO)CO` stands “inactive”. As for `c1ccc(C(O[C@@H]2CCCN(CCc3ccc4c(c3)OCO4)C2)c2ccccc2)cc1`, the AC50 was 79.7 µM (active). Consider `Cn1cc[nH]c1=S`, for which the result was inactive. Turning to `Cc1nc(-c2ccccn2)ncc1C(=O)Nn1cc(C)c2cc(F)ccc21`, the AC50 is 12.2 µM (active). For `Nc1ccn([C@@H]2O[C@H](CO)[C@@H](O)[C@@H]2O)c(=O)n1`, the outcome was inactive. The same measure, in the same setting: for `OCCOCCOCCO` the value was “inactive”; for `C=CN1CCCC1=O`, “inactive”.

In the case of `COc1cc(C(C)C)c2c(c1)S(=O)(=O)N(COc1cc(=O)n3cccc(OCCN4CCCCC4)c3n1)C2=O`, the AC50 is 22.3 µM (active). On to `CC(=O)c1ccccc1`, for which the call was inactive.

`CCCCCCCCCCCCCCCCOS(=O)(=O)O`: the compound was classed as inactive. The same measure, in the same setting: under `CCCc1ccccc1` stands “inactive”.

Regarding `Cc1nccn1-c1ccc(Sc2cccc(C3(C(N)=O)CCOCC3)c2)cc1`, the AC50 was 19.9 µM (active). For the compound `CCn1nc(C)c2c1C(=O)NCC(c1ccc(O)cc1)=N2`, the result was inactive. `CC[C@H](C)C(=O)O[C@H]1C[C@H](O)C=C2C=C[C@H](C)[C@H](CC[C@@H](O)C[C@@H](O)CC(=O)O)[C@H]21`: the result was inactive. For the compound `CCCCCCOC(=O)CC(CC(=O)OCCCCCC)(OC(=O)CCC)C(=O)OCCCCCC`, the compound was classed as inactive.

Consider `C[C@]12C=CC(=O)C=C1CC[C@H]1[C@@H]3C[C@@H](O)[C@](O)(C(=O)CO)[C@@]3(C)C[C@H](O)[C@@]12F`, for which the compound was called inactive. Same read-out and setting: under `CCCC(CCC)C(=O)O` stands “inactive”; under `O=C(O)c1ccc2c(c1)nc(C(=O)NC1CCN(C3CC3)CC1)n2Cc1cc(-c2ccc(Cl)s2)on1`, “inactive”; under `CC(C)CCCCCCOC(=O)C1CCCCC1C(=O)OCCCCCCC(C)C` (stereo not given), “inactive”.

On to `Cn1c(=O)c2[nH]cnc2n(C)c1=O`, for which the compound was called inactive. `CCCCCOC(C)=O`: the outcome was inactive. Same read-out and setting: for `OC[C@H]1O[C@@](CO)(O[C@H]2O[C@H](CO)[C@@H](O)[C@H](O)[C@H]2O)[C@@H](O)[C@@H]1O` the value was “inactive”. The same measure, in the same setting: for `Cc1ccc(S(=O)(=O)NC(=O)NN2CCCCCC2)cc1` the value was “inactive”. Still for that read-out and setting: for `CC1(C)C(=O)N(Cl)C(=O)N1Cl` the value was “inactive”.
